Results taken from PubChem BioAssay (NCATS).
Results filed as inconclusive are left out. Entries that show only a call come without a potency. Activity calls are given as the source filed them. The call rests on the fitted dose curve; in most records, active means well fitted cell-killing curve with a large enough effect; inconclusive means small, poorly fitted or top-dose-only effect; inactive means flat fitted curve, though single readings scatter.

Assay: Cell Viability - LYMP2-008 (AID 980); further: nearly all actives have a fitted effect of over 60% in size
Details: LYMP2-008 lymphoblastoid cell viability, qHTS; series mostly up to 92.2 µM
Description: NIH Chemical Genomics Center [NCGC]
NIH Molecular Libraries Screening Centers Network [MLSCN]
National Institutes of Environmental Health Sciences [NIEHS]
National Toxicology Program [NTP]
We have developed a 1536-well cell-based assay for quantitative high throughput screening (qHTS) against a number of cell lines to determine in vitro cytotoxicity of small molecules. This particular assay uses a human lymphoblastoid cell line (LYMP2-008) purchased from Coriell Institute for Medical Research.
NCGC Assay Protocol Summary:
The CellTiter-Glo luminescent cell viability assay (Promega) is a homogeneous method to measure the number of viable cells in culture. The end point readout of this assay is based on quantitation of intracellular ATP, an indicator of metabolic activity, using the luciferase reaction. Luciferase catalyzes the oxidation of beetle Luciferin to oxyluciferin and light in the presence of ATP. The luminescent signal is proportional to amount of ATP present.
Using the CellTiter-Glo luminescent cell viability assay, the amount of cellular ATP was measured in the lymphoblastoid cell line with complete culture medium following compound treatment for 24 hours. The assay was performed in opaque white Kalypsys 1536-well plates. In the screen, tetraoctylammonium bromide was used as positive control. Library compounds were measured for their ability to cause acute toxicity in the cell line, as reflected by a decrease in intracellular ATP levels, in a concentration-dependent manner. […] AC50 values were determined from concentration-response data modeled with the standard Hill equation.
qHTS protocol for CellTiter Glo lymphoblastoid cellular assay
[Step] [Parameter] [Value] [Description]
1. Reagent; 5 uL; 2500 lymphoblastoid cells/well
2. Time; 5 hr; 37 C incubation
4. Controls; 23 nL; Tetraoctylammonium bromide 6.4pM to 92 uM
5. Time; 24 hr; 37 C incubation
6. Reagent; 5 uL; CellTiter Glo reagent
7. Time; 30 min; Room Temperature
8. Detection; Luminescence; Viewlux plate reader
Keywords: cell viability, cytotoxicity, lymphoblastoid cell line, luminescence, NTPHTS, NTPHTS_NCGC, NIEHS, DSSTox, MLSMR, MLSCN, NIH Roadmap, qHTS, NCGC
Potency means the concentration at half of the fitted maximal effect.

SMILES | Potency
CCOC(=O)C1OC1c1ccccc1 (stereo not given) | inactive
NC(=O)Nc1nc2ccccc2[nH]1 | inactive
NC(=O)c1ccc([N+](=O)[O-])cc1 | inactive
O=C(O)c1ccc([N+](=O)[O-])cc1 | inactive
Cc1c2ccccc2c(C)c2c1ccc1ccccc12 | inactive
Cc1ccc(N)cc1[N+](=O)[O-] | inactive
c1ccc(CSCc2ccccc2)cc1 | inactive
c1ccc(COCc2ccccc2)cc1 | inactive
CCN(CC)c1ccc2c(C)cc(=O)oc2c1 | inactive
CC(C)COC(=O)COc1cc(Cl)c(Cl)cc1Cl | inactive
CC/C=C/C/C=C/C/C=C/CCCCCCCC(=O)OCC | 50.1 µM (active)
c1ccc(Nc2cccc3ccccc23)cc1 | inactive
CCCCC(CC)COC(=O)COc1ccc(Cl)cc1Cl (stereo not given) | inactive
C=CC1CO1 (stereo not given) | inactive
C[Si](C)(C)Cl | inactive
Nc1ccc(N)c(Cl)c1 | inactive
Oc1ccc2c(c1)OCO2 | inactive
Cc1cc2nc(N)sc2cc1C | inactive
CCCCCCCC/C=C\CCCCCCCC(=O)N(CCO)CCO | inactive
CN(C)c1ccc(Cc2ccc(N(C)C)cc2)cc1 | inactive

SMILES | Potency
Nc1ccc(N=Nc2ccccc2)c(N)c1 | inactive
O=[N+]([O-])c1cc(N(CCO)CCO)ccc1NCCO | inactive
c1ccc2ncccc2c1 | inactive
CC(=O)Nc1cccc(C)c1 | inactive
OCC(CO)(CBr)CBr | inactive
OC1CCCCC1 | inactive
CC(/C=C/C=C(C)/C=C/C(=O)O)=C\C=C\C=C(C)\C=C\C=C(C)\C=C\C(=O)O | inactive
CC1=C(/C=C/C(C)=C/C=C/C(C)=C/C=O)C(C)(C)CCC1 | 39.8 µM (active)
CCCCNCC | inactive
CC(CCC(=O)O)(c1ccc(O)cc1)c1ccc(O)cc1 | inactive
CCCCCCCCOc1ccc(C(=O)O)cc1 | inactive
CCCC(=O)OC(=O)CCC | inactive
CC(C)S | inactive
COc1ccc([N+](=O)[O-])cc1N | inactive
Oc1cc2c(cc1O)[C@H]1c3ccc(O)c(O)c3OC[C@@]1(O)C2 | 39.8 µM (active)
C1CCCNCC1 | inactive
Cc1c(N)cccc1Cl | inactive
CC(=O)OCc1ccc2c(c1)OCO2 | inactive
CCCCCCc1ccc(-c2ccc(C#N)cc2)cc1 | inactive
CCCCC(CC)COP(=O)(OCC(CC)CCCC)OCC(CC)CCCC (stereo not given) | inactive
